Experimental data taken from ChEMBL document CHEMBL4808148, “HDAC6 screening dataset using tau-based substrate in an enzymatic assay yields selective inhibitors and activators” (2021).
The whole screen tested about 5,600 compounds, of which about 390 (7%) showed an effect of 50% or more. The list comes from a sample in which strong results are over-represented; it also holds similar structures and randomly drawn compounds.

biological target: T1, Protein deacetylase HDAC6 (Homo sapiens) (UniProt Q9UBN7); conditions: at 10 µM
T1 sequence (whole entry): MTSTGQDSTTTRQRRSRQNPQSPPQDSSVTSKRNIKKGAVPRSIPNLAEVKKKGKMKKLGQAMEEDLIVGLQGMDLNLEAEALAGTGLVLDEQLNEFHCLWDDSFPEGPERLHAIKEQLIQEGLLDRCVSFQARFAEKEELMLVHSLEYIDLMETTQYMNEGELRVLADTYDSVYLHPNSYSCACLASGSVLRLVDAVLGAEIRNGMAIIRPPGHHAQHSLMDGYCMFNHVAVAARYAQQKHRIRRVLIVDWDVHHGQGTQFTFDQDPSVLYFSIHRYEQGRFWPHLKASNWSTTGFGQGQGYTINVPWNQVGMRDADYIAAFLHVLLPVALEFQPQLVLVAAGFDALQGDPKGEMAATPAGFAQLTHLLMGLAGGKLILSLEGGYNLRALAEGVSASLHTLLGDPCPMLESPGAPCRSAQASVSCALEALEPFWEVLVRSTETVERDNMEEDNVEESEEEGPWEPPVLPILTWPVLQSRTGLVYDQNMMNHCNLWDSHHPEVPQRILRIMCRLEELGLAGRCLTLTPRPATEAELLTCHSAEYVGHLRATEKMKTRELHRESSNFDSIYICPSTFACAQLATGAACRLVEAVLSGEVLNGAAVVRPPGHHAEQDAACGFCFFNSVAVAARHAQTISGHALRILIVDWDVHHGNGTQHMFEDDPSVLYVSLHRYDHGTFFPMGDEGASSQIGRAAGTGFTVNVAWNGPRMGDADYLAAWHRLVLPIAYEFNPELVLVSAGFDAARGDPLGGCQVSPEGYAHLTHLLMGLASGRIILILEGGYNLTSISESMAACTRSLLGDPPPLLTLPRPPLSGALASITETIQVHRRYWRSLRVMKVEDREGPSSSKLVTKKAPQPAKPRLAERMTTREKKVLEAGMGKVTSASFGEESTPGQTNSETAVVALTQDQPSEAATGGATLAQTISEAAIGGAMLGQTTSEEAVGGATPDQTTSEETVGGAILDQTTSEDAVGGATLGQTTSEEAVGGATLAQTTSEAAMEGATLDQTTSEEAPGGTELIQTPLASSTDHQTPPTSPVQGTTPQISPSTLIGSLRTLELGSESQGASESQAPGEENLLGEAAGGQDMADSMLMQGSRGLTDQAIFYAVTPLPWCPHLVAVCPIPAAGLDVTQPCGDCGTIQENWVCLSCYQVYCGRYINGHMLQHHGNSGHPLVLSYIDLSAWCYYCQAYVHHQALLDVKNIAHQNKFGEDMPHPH

SMILES	inhibition
C/N=c1/nc(-c2ccccc2)n(-c2ccccc2)s1	83.4%
O=S(=O)(Cc1ccccc1)Nc1ccc(-c2ccc3c(cnn3-c3ccc(F)cc3)c2)c(C(F)(F)F)c1	-8.14%
CC(=O)NC[C@H]1CN(c2ccc(N3CCSCC3)c(F)c2)C(=O)O1	9.47%
CNC(=O)c1ccccc1Sc1ccc2c(/C=C/c3ccccn3)n[nH]c2c1	105%
O=C(O)/C=C/c1ccc(O)c(O)c1	-8.03%
CC(=O)Oc1ccccc1C(=O)Oc1cccc(CO[N+](=O)[O-])c1	48.1%
Nc1nccc(-c2c(-c3ccc(F)cc3)ncn2C2CCCCC2)n1	10.1%
Cc1ccc(NC(=O)c2ccc(CN3CCN(C)CC3)cc2)cc1Nc1nc(-c2cccnc2)cs1	89.4%
Cc1cc(C)c2c(N)c(C(=O)NCc3ccc(Cl)cc3)sc2n1	16.5%
N#Cc1cccc(-c2nc(-c3cccnc3)no2)c1	19.8%
O=C(O)c1cc(C(=O)O)c(C(=O)N(Cc2cccc(Oc3ccccc3)c2)[C@H]2CCCc3ccccc32)cc1C(=O)O	7.63%
Cc1nc(C)c(C)nc1C	-3.53%
COc1cc2c(cc1OC)CN(CCc1ccc(NC(=O)c3cccc4c(=O)c5cccc(OC)c5[nH]c34)cc1)CC2	59.7%
C[C@@H]([C@H](C)O)[C@H](N)C(=O)O	-7.36%
C[C@@H]1OC(O)[C@H](O)[C@H](O)[C@H]1O (some centres undefined)	8.33%
Nc1nc(OCC2CCCCC2)c2nc[nH]c2n1	33.5%
CC(C)N(CCC(=O)c1ccc2ccccc2c1)Cc1ccccc1	59.8%
Oc1cc(O)c2cc(O)c(-c3cc(O)c(O)c(O)c3)[o+]c2c1	38.4%
N[C@H](Cc1c[nH]c2ccccc12)C(=O)O	12%
CCCc1cc(C)[nH]c(=O)c1CNC(=O)c1cc(-c2ccc(N3CCN(C(C)C)CC3)nc2)cc2c1cnn2C(C)C	8.48%
CC(=O)OC[C@H]1O[C@@H](n2ccc(=O)[nH]c2=O)[C@H](OC(C)=O)[C@@H]1OC(C)=O	41.6%
COc1cccc(OC)c1-c1cc(C(=O)N[C@@H](CC(C)C)C(=O)O)nn1-c1ccnc2cc(Cl)ccc12	6.09%
Cc1cc(-c2ccc(CC(=O)Nc3ccc(-c4cccnc4)cc3)cc2)ccn1	37.6%

SMILES	inhibition
COc1nccnc1NS(=O)(=O)c1ccc(N)cc1	34.6%
O=C(NCCCCCCNC(=O)ON=C1CCCCC1)ON=C1CCCCC1	40.7%
Cc1ccc(-c2csc3ncnc(SCCC(=O)O)c23)cc1	22.2%
CCOc1ccc2nc(S(N)(=O)=O)sc2c1	25.8%
COc1ccc2nc3[nH]nc(C)c3c(NCCOCCO)c2c1	0.89%
N=C(N)NCCCC(NC(=O)C1CCCN1C(=O)C1CSSCCC(=O)NC(Cc2ccc(O)cc2)C(=O)NC(Cc2ccccc2)C(=O)NC(CCC(N)=O)C(=O)NC(CC(N)=O)C(=O)N1)C(=O)NCC(N)=O (centres undefined)	12.1%
CN(C)Cc1ccc(S(=O)(=O)n2ccc(/C=C/C(=O)NO)c2)cc1	101%
CC(C)N1CCN(c2ccc(C(=O)c3c(-c4ccc(O)cc4)sc4cc(O)ccc34)cc2)CC1	15%
COc1oc(=O)c2cc(N)ccc2c1Cl	22.8%
COc1cc(N)cn[n+]1-c1ccccc1	15.3%
CCOC(=O)c1ccc(OCCC2CCN(c3ccc(C)nn3)CC2)cc1	19.2%
CC(C)(C)c1ccc(C(=O)CCCN2CCC(OC(c3ccccc3)c3ccccc3)CC2)cc1	25.3%
COC(=O)Nc1nc2cc(C(=O)c3ccccc3)ccc2[nH]1	-5.79%
CCC(C)(CN(C)C)OC(=O)c1ccccc1 (centres undefined)	12.2%
CC(C)Oc1ccc(Cc2ccc(NC3=NCCN3)cc2)cc1	64%
CC(O)C(N)C(=O)O (centres undefined)	8.96%
NC(C(=O)O)c1ccc(C(=O)O)c(C(=O)O)c1 (racemic)	1.97%
Clc1ccccc1CNC[C@H]1CC[C@H](CNCc2ccccc2Cl)CC1	9.4%
CCCCCCCCCCCCCCCC(=O)NCCO	7.03%
Cc1ccc(NC(=O)c2ccc(CN3CCN(C)CC3)cc2)cc1Nc1nccc(-c2cccnc2)n1	36.3%
COc1cccc(NC(=O)/C=C/c2ccc(Cl)cc2)c1	99.9%
Oc1cc(O)cc(/C=C/c2ccc(O)c(O)c2)c1	85.2%
Oc1ccc(Nc2nc(-c3ccc(Cl)cc3)cs2)cc1	20.2%

SMILES	inhibition
COc1cc(C=O)c([N+](=O)[O-])cc1OC	11.8%
N=C(N)NCCC[C@@H](N)C(=O)N[C@@H](CCCNC(=N)N)C(=O)N1CCC[C@H]1C(=O)N1C[C@H](O)C[C@H]1C(=O)NCC(=O)N[C@@H](Cc1cccs1)C(=O)N[C@@H](CO)C(=O)N1Cc2ccccc2C[C@@H]1C(=O)N1[C@H](C(=O)N[C@@H](CCCNC(=N)N)C(=O)O)C[C@@H]2CCCC[C@@H]21	31.7%
O=C(CN1CCN(Cc2ccc3c(c2)OCO3)CC1)N1c2ccccc2Sc2ccccc21	8.76%
CN(C)C(=O)Nc1cccc(-c2ccc(N(C)C)cc2)c1	94.6%
CCOc1ccc(NC(C)=O)cc1	-4.35%
O=C(O)c1ccc(NC(=O)[C@H](Cc2ccc(O)cc2)NC(=O)c2ccccc2)cc1	10.6%
CCc1cn([C@H]2C[C@H](O)[C@@H](CO)O2)c(=O)[nH]c1=O	-6.76%
CCCCCCCCCCCCCC[C@@H](O)[C@@H](O)[C@@H](N)CO	0.56%
N#Cc1c(O)c2c(-c3ccc(-c4ccccc4O)cc3)csc2[nH]c1=O	94.5%
COc1ccccc1OCC(O)COC(N)=O (centres undefined)	75.6%
Cc1cc(NC(=O)Nc2ccc(N(C)C)cc2)c2cc(F)cc(F)c2n1	9.39%
O=C(O)c1cnn(-c2nc3cc(OC(F)(F)F)c(Cl)cc3[nH]2)c1	59.5%
O=C(Nc1ccc([N+](=O)[O-])cc1Cl)c1cc(Cl)ccc1O	93.1%
O=C(O)CCc1nc2ccccc2[nH]1	10.6%
COC(=O)[C@H](NC(=O)c1cc(-c2ccccc2)nc2ccccc12)c1ccccc1	30.8%
COC(=O)/C=C/c1cccc(N(Cc2ccc(-c3ccc(N(C)C)cc3)cc2)C(=O)C2CCCCC2)c1	-3.18%
Cc1c(F)cccc1NC(=O)Nc1ccc(Cl)c(S(=O)(=O)[C@H]2CCCNC2)c1O	36.1%
CSc1ccc2c(c1)C(N1CCN(C)CC1)Cc1ccccc1S2 (centres undefined)	62.7%
Cc1cccc(Nc2nc(-c3ccncc3)cs2)c1	91.1%
N[C@H](CSC(c1ccccc1)(c1ccccc1)c1ccccc1)C(=O)O	-3.09%
Cc1ccc(OCCSc2ncccn2)c(Br)c1	99.3%
C[C@H](NC[C@H](O)CP(=O)(O)Cc1ccccc1)c1ccc(Cl)c(Cl)c1	-2.08%
CCCCN(CC)c1nc(C)nc2c1c(C)c(C)n2-c1c(C)cc(C)cc1C	7.01%
